The values that follow come from PubChem BioAssay (NCATS).

Results filed as inconclusive are left out. Active and inactive are the calls of the source. Unless noted, the call rests on the fitted dose curve; in most records, active means well fitted curve in either direction with a large enough effect (not every such curve was filed as active); inconclusive means small, poorly fitted or top-dose-only effect, or another doubt; inactive means flat fitted curve, though single readings scatter. A value given as a limit tells only on which side of the number the result lay.

Assay [1] has as its target Lysosomal acid glucosylceramidase (Homo sapiens) (UniProt P04062). The assay can be described thus: Glucocerebrosidase-p2 (AID 348; in the data active means potency below about 10 µM; further: potency means the concentration at half of the fitted maximal effect). Particulars: purified GBA, blue fluorogenic substrate, 40 min. The procedure, abridged:
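Compounds titrated from 0.6 nM upwards against 0.2 nM enzyme in pH 5.9 citric acid/KH2PO4, taurocholate, tween-20; blue fluorogenic substrate 80 uM, 40 min room temperature, stopped and read Ex 365/Em 440 for AC50.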

Assay [2] is described as follows: AP1 Signaling Pathway (AID 357). Further: on the % scale 0 is the no-effect control and ±100 the full control effect. The note with it: ME-180 AP-1-bla reporter, EGF-induced, beta-lactamase ratio, 5 h; at 7.69 µM (top of the series) unless noted. The method, boiled down: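 First, ME-180 AP-1-bla cells were cultured overnight at 37 °C in low-serum Opti-MEM. Next, titrated compounds with EC50 EGF were incubated 5 hours. Finally, CCF4 was added for 2.5 hours and the 460/530 nm ratio recorded.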

A short description of assay [3]: NFAT Signaling Pathway (AID 444).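 Further: carbachol stimulus at about its EC50 of 1 µM final; on the % scale 0 is the no-effect control and ±100 the full control effect.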 The note with it: Jurkat NFAT-bla M1, carbachol, beta-lactamase ratio, 5 h; at 7.69 µM (top of the series) unless noted. The procedure, abridged: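 Jurkat cells with NFAT-driven β-lactamase reporter and co-expressed M1 receptor, stimulated with carbachol (final 1 uM, ~EC50), compound titration, 5 h at 37 °C. CCF4 loaded 1 h at RT; 460/530 nm ratio gave %activity and AC50.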

Assay [4] can be described thus: Stat Signaling Pathway (AID 446).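 Further: ME-180 cervical cancer cells given 40 pM IL-6 alongside compound; SIE-controlled beta-lactamase reporter measured as 460/530 nm FRET emission ratio; on the % scale 0 is the no-effect control and ±100 the full control effect.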 The note with it: ME-180 (cervical carcinoma) SIE beta-lactamase reporter, IL-6 stimulated, 5 h; at 7.69 µM (top of the series) unless noted. The procedure, abridged:
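ME-180 SIE-bla cells; overnight plating; cpd + IL-6 40 pM, 5 h, 37 C; LiveBLAzer 2.5 h RT; 460/530 nm emission ratio. Normalized to 300 pM IL-6 and 125 nM JAK inhibitor controls.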

For assay [5], the target named is Glucocorticoid receptor (Homo sapiens) (UniProt P04150). The assay can be described thus: GR-EFC Redistribution (AID 451; calls by dose curve; further: potency means the concentration at half of the fitted maximal effect). The note with it: CHO-K1 GR-EFC translocation, beta-gal luminescence, 2 h. The method, boiled down: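 CHO-K1 cells expressing nuclear EA and GR-ED fragments of b-gal; compounds titrated up to 46 uM final, 2 h at 37 C. GR nuclear translocation read as complemented b-gal luminescence after 1 h RT detection.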
Glucocorticoid receptor (Homo sapiens), sequence (P04150 whole entry, looked up, the tested form may be a part): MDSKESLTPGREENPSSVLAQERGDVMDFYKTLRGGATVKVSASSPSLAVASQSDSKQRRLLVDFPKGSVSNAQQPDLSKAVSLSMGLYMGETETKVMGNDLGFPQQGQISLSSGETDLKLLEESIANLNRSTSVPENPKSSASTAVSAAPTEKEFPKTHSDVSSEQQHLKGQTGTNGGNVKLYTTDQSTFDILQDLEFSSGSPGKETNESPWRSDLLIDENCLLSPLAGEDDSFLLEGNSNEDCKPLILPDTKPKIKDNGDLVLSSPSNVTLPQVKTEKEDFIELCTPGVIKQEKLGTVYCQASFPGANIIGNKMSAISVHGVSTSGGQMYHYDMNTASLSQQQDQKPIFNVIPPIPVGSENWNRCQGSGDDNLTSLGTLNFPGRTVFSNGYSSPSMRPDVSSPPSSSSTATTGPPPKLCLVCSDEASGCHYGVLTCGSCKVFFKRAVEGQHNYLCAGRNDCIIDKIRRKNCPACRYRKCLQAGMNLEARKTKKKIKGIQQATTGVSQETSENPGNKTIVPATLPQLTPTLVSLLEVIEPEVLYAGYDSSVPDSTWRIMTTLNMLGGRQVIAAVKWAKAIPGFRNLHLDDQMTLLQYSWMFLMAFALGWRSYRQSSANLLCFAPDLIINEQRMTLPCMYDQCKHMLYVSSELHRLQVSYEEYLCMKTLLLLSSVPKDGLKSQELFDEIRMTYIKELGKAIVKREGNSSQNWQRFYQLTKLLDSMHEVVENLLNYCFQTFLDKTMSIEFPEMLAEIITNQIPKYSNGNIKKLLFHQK

Assay [6] has as its target Mitogen-activated protein kinase 10 (Mus musculus) (UniProt Q61831). The assay can be described thus: JNK3 AlphaScreen Assay (AID 530).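 Further: kinase came from lysate of stimulated human HepG2 cells; signal reports phosphorylation of biotinylated GST-cJun 1-79 at Ser73 with 10 µM ATP; on the % scale 0 is the no-effect control and ±100 the full control effect.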 The note with it: JNK3 lysate, c-Jun phosphorylation; series mostly up to 57.1 µM. The procedure, abridged:
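qHTS format: compounds tested as titrations against IL-1beta/TNF-alpha-activated HepG2 lysate JNK3 with biotin-GST-cJun substrate and 10 uM ATP at room temperature. Loss of anti-phospho-cJun AlphaScreen signal indicates inhibition.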
A general note: Alpha assays give light when donor and acceptor beads are brought close together.

The target of assay [7] is 3',5'-cyclic-AMP phosphodiesterase 4B (Homo sapiens) (UniProt Q07343). Nature of the assay: qHTS Assay for Inhibitors of PDE-IV (AID 607; active means well fitted activation curve with a large enough effect in the main read-out, with a control signal flat, not every such curve was filed as active; further: % of control where 0% means no effect). The note with it: HEK293 ACTOne CNG channel cells, membrane potential fluorescence; series mostly up to 22.9 µM. The procedure, abridged:
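ACTOne HEK293 cells carry a modified cAMP-gated CNG channel and express endogenous PDE4; plated 1000 cells/well, compounds up to 22.9 uM final. Membrane-potential dye fluorescence (ex 535/em 590) was read; parental cells received 10 uM forskolin + 100 uM RO 20-1724.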
Background: Quantitative high-throughput screening tests each substance at several concentrations.

The target of assay [8] is Cytochrome P450 3A4 (Homo sapiens) (UniProt P08684). The assay can be described thus: qHTS Assay for Inhibitors and Substrates of Cytochrome P450 3A4 (AID 884; active means well fitted curve in the direction sought with a large enough effect; an effect the other way counts as inactive or inconclusive; further: on the % scale 0 is the no-effect control and ±100 the full control effect; nearly all actives have a fitted effect of over 50% in size). Particulars: recombinant CYP3A4, Luciferin-PPXE luminescence; series mostly up to 57.1 µM. The method, boiled down:
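20 nM human CYP3A4 with 25 uM Luciferin-PPXE (at KM) in 200 mM KPO4, preincubated 10 min with compound; NADPH regeneration started a 60 min RT reaction. Luciferin detected by luminescence, normalized to 57 uM ketoconazole as full inhibition.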

Assay [9] shares this target. The assay can be described thus: qHTS Assay for Activators of Cytochrome P450 3A4 (AID 885; active means well fitted curve in the direction sought with a large enough effect; an effect the other way counts as inactive or inconclusive; further: nearly all actives have a fitted effect of over 65% in size; further: potency means the concentration at half of the fitted maximal effect). The note with it: recombinant CYP3A4, Luciferin-PPXE luminescence, 60 min; series mostly up to 57.1 µM. The procedure, abridged:
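20nM CYP3A4 + 25uM Luciferin-PPXE (=KM), 200mM KPO4; cpd 10 min RT; NADPH regen, 60 min RT; stop w/ detection buffer, 20 min; luminescence. Normalized to 57 uM ketoconazole.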

Assay [10] can be described thus: qHTS Assay for Lipid Storage Modulators (AID 1519; calls by dose curve). Particulars: Drosophila S3 cells, BODIPY lipid droplet/cell ratio, laser cytometry, cells loaded with oleic acid; for activity change, negative = inhibition: at 57.5 µM (top of the series). The procedure, abridged: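 Cells seeded at 5,000 per well were treated with compounds over a concentration series and loaded with oleic acid (400 uM, as added). Lipid droplet fluorescence (488 nm excitation, 500-530 nm channel) was read by laser-scanning cytometry and normalized to 20 uM Triacsin C.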

Assay [11] in a line: Primary qHTS for small molecule stabilizers of the endoplasmic reticulum resident proteome: Secreted ER Calcium Modulated Protein (SERCaMP) assay (AID 1508630; active means well fitted curve in the direction sought with a large enough effect; an effect the other way counts as inactive or inconclusive; further: on the % scale 0 is the no-effect control and ±100 the full control effect). The note with it: SH-SY5Y GLuc-SERCaMP (Gaussia luciferase released on ER calcium loss) secretion, thapsigargin, luminescence; series mostly up to 38.4 µM. The method, boiled down:
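GLuc-SERCaMP-expressing SH-SY5Y cells, pretreated 16 h with compound, are challenged with thapsigargin to empty ER calcium stores; after 4 h, coelenterazine is added directly to the medium and luminescence is imaged.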

Where [12] appears, read: measured here: cell count channel max response.
Setting [13] is: measured here: lipid channel max response.

3',5'-cyclic-AMP phosphodiesterase 4B (Homo sapiens), sequence (Q07343 whole entry, looked up): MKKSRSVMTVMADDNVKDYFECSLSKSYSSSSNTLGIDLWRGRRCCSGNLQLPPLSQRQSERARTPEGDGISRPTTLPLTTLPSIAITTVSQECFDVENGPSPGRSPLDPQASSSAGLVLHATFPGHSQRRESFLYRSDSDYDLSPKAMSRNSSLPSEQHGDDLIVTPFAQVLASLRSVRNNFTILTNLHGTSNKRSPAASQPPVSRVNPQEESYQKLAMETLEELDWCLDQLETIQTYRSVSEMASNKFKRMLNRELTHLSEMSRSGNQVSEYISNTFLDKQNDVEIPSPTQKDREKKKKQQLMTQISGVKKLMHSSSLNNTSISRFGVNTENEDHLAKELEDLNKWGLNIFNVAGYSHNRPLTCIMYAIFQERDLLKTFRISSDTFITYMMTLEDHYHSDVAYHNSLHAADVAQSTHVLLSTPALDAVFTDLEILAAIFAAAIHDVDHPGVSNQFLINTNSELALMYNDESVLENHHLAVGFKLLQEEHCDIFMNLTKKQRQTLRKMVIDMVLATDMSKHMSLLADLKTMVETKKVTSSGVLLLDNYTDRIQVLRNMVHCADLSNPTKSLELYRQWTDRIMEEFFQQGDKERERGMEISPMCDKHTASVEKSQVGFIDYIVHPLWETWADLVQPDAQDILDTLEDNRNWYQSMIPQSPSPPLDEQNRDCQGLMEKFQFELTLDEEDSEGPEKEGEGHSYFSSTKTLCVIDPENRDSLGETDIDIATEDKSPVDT
Cytochrome P450 3A4 (Homo sapiens), sequence (P08684 whole entry, looked up): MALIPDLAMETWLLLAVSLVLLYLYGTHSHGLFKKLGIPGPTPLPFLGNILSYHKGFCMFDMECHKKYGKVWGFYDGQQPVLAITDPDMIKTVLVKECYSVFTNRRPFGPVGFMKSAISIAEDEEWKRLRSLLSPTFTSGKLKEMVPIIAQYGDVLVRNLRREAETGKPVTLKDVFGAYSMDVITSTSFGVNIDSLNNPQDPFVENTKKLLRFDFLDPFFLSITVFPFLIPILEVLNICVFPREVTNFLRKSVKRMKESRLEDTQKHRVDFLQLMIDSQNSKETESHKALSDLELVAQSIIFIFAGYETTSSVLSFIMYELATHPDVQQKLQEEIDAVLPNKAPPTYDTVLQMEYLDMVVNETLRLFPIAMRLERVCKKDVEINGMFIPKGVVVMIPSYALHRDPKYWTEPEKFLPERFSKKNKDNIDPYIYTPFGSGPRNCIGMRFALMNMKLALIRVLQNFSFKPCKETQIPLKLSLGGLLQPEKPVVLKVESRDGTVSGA
Lysosomal acid glucosylceramidase (Homo sapiens), sequence (P04062 whole entry, looked up): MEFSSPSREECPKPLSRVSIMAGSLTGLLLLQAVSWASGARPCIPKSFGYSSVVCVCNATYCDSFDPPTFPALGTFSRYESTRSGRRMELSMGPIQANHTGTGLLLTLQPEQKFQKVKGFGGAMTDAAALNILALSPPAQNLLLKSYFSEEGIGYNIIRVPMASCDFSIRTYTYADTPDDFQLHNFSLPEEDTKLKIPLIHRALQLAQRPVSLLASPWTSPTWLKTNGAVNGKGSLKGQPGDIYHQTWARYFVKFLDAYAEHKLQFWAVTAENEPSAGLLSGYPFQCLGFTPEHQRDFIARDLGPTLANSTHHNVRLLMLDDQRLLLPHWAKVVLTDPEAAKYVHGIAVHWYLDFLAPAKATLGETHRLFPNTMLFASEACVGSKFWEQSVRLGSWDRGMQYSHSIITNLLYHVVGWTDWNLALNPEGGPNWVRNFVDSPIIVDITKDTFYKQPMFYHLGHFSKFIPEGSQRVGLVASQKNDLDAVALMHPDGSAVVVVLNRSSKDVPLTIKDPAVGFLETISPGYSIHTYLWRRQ

`O=C(c1cccc(F)c1)N1CCC2(CC1)CN(c1ncccn1)C2`: the Potency in assay [1] is > 11.4 µM (inactive); in [5], > 46 µM (inactive); in [9] it was 25.1 µM (active). Besides, the activity change, negative = inhibition is 1.82% (inactive) in assay [2], -6.5% (inactive) in assay [3] and 1.3% (inactive) in assay [10]. The activity, negative = inhibition in assay [4] was -6.7% (inactive). The Potency result in assay [6], in [7] and in assay [8] was “inactive” throughout. Further, the max response was found to be 1.53% in [10] (setting [12]) and 3.53% in assay [10] (setting [13]). The result in assay [11] was inactive.

Turning to `Cn1cccc1C(=O)N1CCC[C@@]2(CCN(C(=O)Nc3cccc(F)c3)C2)C1`, the results for the Potency in assay [1] and in assay [5] were > 11.4 µM (inactive) and > 46 µM (inactive), respectively. Moreover, the activity change, negative = inhibition in assay [2] was -5.32% (inactive); in assay [3] it was 4.03% (inactive); in assay [10] it was 4.9% (inactive). Further, the activity, negative = inhibition in assay [4] was 5.29% (inactive). The Potency entry in [6] and in assay [7] was “inactive” each time. In addition, the max response stood at 9.75% in assay [10] (setting [12]) and 17.3% in assay [10] (setting [13]). In addition, the result in assay [11] was inactive.

As to `CC(C)NC(=O)N1CC[C@@]2(CCCN(C(=O)c3ccncc3)C2)C1`, the Potency in assay [1] was > 11.4 µM (inactive); in assay [5], > 46 µM (inactive). Moreover, the activity change, negative = inhibition in assay [2] was -20.1% (inactive); in assay [3], 16.9% (inactive); in [10] it was 0.271% (inactive). Also, in assay [4], the activity, negative = inhibition was -4.77% (inactive). The Potency entry in assay [6] and in assay [7] was “inactive” throughout. Besides, the max response is -1.86% in [10] (setting [12]) and 0.996% in [10] (setting [13]). The outcome in assay [11] was inactive.

Consider `CS(=O)(=O)N1CCC2(CCN(c3ccccn3)CC2)CC1`, for which the Potency in assay [1] was > 11.4 µM (inactive); in assay [5] it was > 46 µM (inactive). Moreover, the activity change, negative = inhibition is -5.04% (inactive) in assay [2], -12.8% (inactive) in [3] and 6.49% (inactive) in assay [10]. In [4], the activity, negative = inhibition is -2.94% (inactive). For the same molecule, the Potency result in assay [6] and in assay [7] was “inactive” each time. The max response in assay [10] (setting [12]) was 5.01%; in [10] (setting [13]), 13.9%. For the same molecule, the result in assay [11] was inactive.

`CC(=O)N1CCC[C@@]2(CCN(C(c3ccccc3)c3ccccc3)C2)C1`: the Potency in [1] was > 11.4 µM (inactive); in assay [5], > 46 µM (inactive). The activity change, negative = inhibition was -0.322% (inactive) in assay [2], 3.9% (inactive) in [3] and -4.88% (inactive) in assay [10]. Moreover, the activity, negative = inhibition in assay [4] is -10.9% (inactive). Further, the Potency entry in assay [6] and in assay [7] was “inactive” in each case. For the same molecule, the max response is -3.73% in assay [10] (setting [12]) and -8.87% in assay [10] (setting [13]). The outcome in [11] was inactive.

Consider `O=C(c1cccc(F)c1)N1CCC[C@@]2(CCN(Cc3ccccc3)C2)C1`, for which the Potency in [1] is > 11.4 µM (inactive); in assay [5], > 46 µM (inactive). The activity change, negative = inhibition was -3.14% (inactive) in assay [2], -11.7% (inactive) in assay [3] and -0.915% (inactive) in assay [10]. Further, the activity, negative = inhibition in assay [4] was 9.35% (inactive). Also, the Potency result in assay [6] and in assay [7] was “inactive” in each case. Further, the values for the max response in assay [10] (setting [12]) and in assay [10] (setting [13]) were 11.6% and 12%, respectively. The outcome in assay [11] was inactive.

Turning to `COc1ccc(NC(=O)N2CC[C@@]3(CCCN(S(C)(=O)=O)C3)C2)cc1`, the values for the Potency in assay [1] and in assay [5] were > 11.4 µM (inactive) and > 46 µM (inactive), respectively. The activity change, negative = inhibition in [2] was -12.7% (inactive); in [3], 4.27% (inactive); in [10], 4.71% (inactive). In addition, the activity, negative = inhibition in [4] was -1.03% (inactive). Besides, the Potency result in assay [6], in assay [7] and in [9] was “inactive” throughout. The max response in [10] (setting [12]) was found to be 8.24%; in assay [10] (setting [13]), 15.1%. Further, in assay [11], the result was inactive.

Consider `COCC(=O)N1CCC2(CC1)CCN(c1ccccc1)CC2`, for which the Potency is > 11.4 µM (inactive) in assay [1] and > 46 µM (inactive) in [5]. Besides, the figures for the activity change, negative = inhibition in [2], in [3] and in assay [10] were -2.33% (inactive), 15.9% (inactive) and -1.96% (inactive), respectively. For the same molecule, the activity, negative = inhibition in [4] was -2.7% (inactive). Moreover, the Potency entry in assay [6] and in [7] was “inactive” in each case. In addition, the max response was 4.08% in [10] (setting [12]) and 3.97% in assay [10] (setting [13]). In assay [11], the outcome was inactive.

As to `O=C(Nc1cccc(F)c1)N1CC2(CCN(C(=O)c3cccc(F)c3)CC2)C1`, the Potency in assay [1] was > 11.4 µM (inactive); in [5], > 46 µM (inactive). Besides, the activity change, negative = inhibition in assay [2] is -21.6% (inactive); in [3], 22.7% (inactive); in [10] it was 1.48% (inactive). For the same molecule, the activity, negative = inhibition in assay [4] is -4.12% (inactive). In addition, the Potency result in assay [6] and in assay [7] was “inactive” throughout. Moreover, the max response in assay [10] (setting [12]) was 1.76%; in assay [10] (setting [13]), 6.4%. The result in [11] was inactive.
